“And” between values parts separate entries of the source, which are not always exact repeats. Equal values may be shown once. The campaign covered roughly 5,500 compounds. About 2,000 (36%) were called active. Another 18% or so got no clear call; they are omitted. No stated cut-off is given here; in the data, active means normalized growth mostly below about 0.91 (no sharp cut-off); inconclusive means no clear call, values can overlap the other calls; inactive means mostly above about 0.92. This is one part of the list.
Test: chemical genetic growth profiling, strain panel (AID 1159580);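 further: tested at 20 µM; growth read once vehicle control cultures reached saturation at 30 °C; 1 = growth at the plate median or of vehicle wells; lower values mean less growth of the strain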
Conditions: growth OD
[1] = S. cerevisiae deletion strains, locus YBR229C, strain ROT2, hits give low values
[2] = S. cerevisiae deletion strains, locus YDL101C, strain DUN1, hits give low values
[3] = S. cerevisiae deletion strains, locus YEL061C, strain CIN8, hits give low values
[4] = S. cerevisiae deletion strains, locus YGR078C, strain PAC10, hits give low values
[5] = S. cerevisiae deletion strains, locus YGR229C, strain SMI1, hits give low values
[6] = S. cerevisiae deletion strains, locus YHR030C, strain SLT2, hits give low values
[7] = S. cerevisiae deletion strains, locus YJR043C, strain POL32, hits give low values
[8] = S. cerevisiae deletion strains, locus YKL190W, strain CNB1, hits give low values
[9] = S. cerevisiae deletion strains, locus YLR039C, strain RIC1, hits give low values
[10] = S. cerevisiae deletion strains, locus YLR262C, strain YPT6, hits give low values
[11] = S. cerevisiae deletion strains, locus YNL153C, strain GIM3, hits give low values

Measured: normalized growth

Cc1ccc(OS(=O)(=O)c2ccc(Cl)cc2)c([N+](=O)[O-])n1
inactive: S. cerevisiae deletion strains, locus YAL013W, strain DEP1, hits give low values 0.965 | [1] 0.987 | [2] 0.932 | S. cerevisiae deletion strains, locus YDL134C, strain PPH21, hits give low values 0.968 | S. cerevisiae deletion strains, locus YDR150W, strain NUM1, hits give low values 0.833 | [3] 0.964 | [4] 0.931 | [5] 0.978 | [6] 0.775 | S. cerevisiae deletion strains, locus YHR087W, strain rtc3, hits give low values 0.975 | [7] 0.945 | S. cerevisiae deletion strains, locus YJR075W, strain HOC1, hits give low values 0.917 | [8] 0.968 | [9] 0.895 | S. cerevisiae deletion strains, locus YLR058C, strain SHM2 (second series), hits give low values 0.988 | S. cerevisiae deletion strains, locus YLR085C, strain ARP6, hits give low values 0.875 | [10] 0.908 | S. cerevisiae deletion strains, locus YML094W, strain GIM5, hits give low values 0.953 | S. cerevisiae deletion strains, locus YMR219W, strain ESC1, hits give low values 0.973 | S. cerevisiae deletion strains, locus YMR263W, strain SAP30, hits give low values 0.95 | [11] 0.936 | S. cerevisiae deletion strains, locus YNL298W, strain CLA4 (second series), hits give low values 0.915 | S. cerevisiae deletion strains, locus YNL322C, strain KRE1, hits give low values 0.976 | S. cerevisiae deletion strains, locus YNR030W, strain Alg12, hits give low values 0.943 | S. cerevisiae deletion strains, locus YPL055C, strain LGE1, hits give low values 0.962 | S. cerevisiae deletion strains, locus YPL241C, strain CIN2, hits give low values 0.943 | S. cerevisiae deletion strains, locus YPR135W, strain CTF4, hits give low values 0.877 | S. cerevisiae strains, strain wild type, hits give low values 0.949

O=C(O)CN(CCN(CC(=O)O)CC(=O)O)CC(=O)O
active: [2] 0.889 | S. cerevisiae deletion strains, locus YDL185W, strain tfp1, hits give low values 0.282 | S. cerevisiae deletion strains, locus YDL192W, strain arf1, hits give low values 0.826 | S. cerevisiae deletion strains, locus YDR318W, strain mcm21, hits give low values 0.817 | S. cerevisiae deletion strains, locus YDR502C, strain sam2, hits give low values 0.769 | S. cerevisiae deletion strains, locus YGL086W, strain mad1, hits give low values 0.79 | S. cerevisiae deletion strains, locus YGL248W, strain PDE1, hits give low values 0.826 | [4] 0.82 | S. cerevisiae deletion strains, locus YGR135W, strain pre9, hits give low values 0.819 | [5] 0.774 | S. cerevisiae deletion strains, locus YHR129C, strain ARP1, hits give low values 0.87 | S. cerevisiae deletion strains, locus YHR200W, strain rpn10, hits give low values 0.893 | S. cerevisiae deletion strains, locus YIL073C, strain SPO22, hits give low values 1.99 [resistant] | S. cerevisiae deletion strains, locus YJL187C, strain SWE1 (second series), hits give low values 0.861 | S. cerevisiae deletion strains, locus YKR001C, strain vps1, hits give low values 0.769 | S. cerevisiae deletion strains, locus YLR058C, strain SHM2, hits give low values 0.863 | S. cerevisiae deletion strains, locus YLR268W, strain sec22, hits give low values 0.801 | S. cerevisiae deletion strains, locus YLR418C, strain cdc73, hits give low values 0.764 | S. cerevisiae deletion strains, locus YMR223W, strain ubp8, hits give low values 0.793 | S. cerevisiae deletion strains, locus YNL067W, strain RPL9B, hits give low values 0.813 | [11] 0.834 | S. cerevisiae deletion strains, locus YNL233W, strain BNI4, hits give low values 0.847 | S. cerevisiae deletion strains, locus YOR136W, strain idh2, hits give low values 0.909 | S. cerevisiae deletion strains, locus YOR184W, strain ser1, hits give low values 0.699 | S. cerevisiae deletion strains, locus YPR167C, strain met16, hits give low values 0.902 | S. cerevisiae deletion strains, strain wtn01, hits give low values 0.816
inactive: S. cerevisiae deletion strains, locus YBR021W, strain FUR4, hits give low values 1.04 | [1] 0.995 | S. cerevisiae deletion strains, locus YCL029C, strain bik1, hits give low values 0.958 | S. cerevisiae deletion strains, locus YDL035C, strain GPR1, hits give low values 0.869 | S. cerevisiae deletion strains, locus YDL074C, strain BRE1, hits give low values 0.885 | S. cerevisiae deletion strains, locus YDR101C, strain arx1, hits give low values 0.989 | S. cerevisiae deletion strains, locus YDR162C, strain NBP2, hits give low values 0.918 | S. cerevisiae deletion strains, locus YDR388W, hits give low values 1.02 | [3] 0.934 | S. cerevisiae deletion strains, locus YER110C, hits give low values 0.938 | S. cerevisiae deletion strains, locus YER155C, strain BEM2, hits give low values 1.01 | S. cerevisiae deletion strains, locus YER167W, strain BCK2, hits give low values 0.936 | S. cerevisiae deletion strains, locus YGL078C, strain dbp3, hits give low values 0.985 | S. cerevisiae deletion strains, locus YGR252W, strain gcn5, hits give low values 0.994 | [6] 0.97 and 0.976 | S. cerevisiae deletion strains, locus YHR079C, strain IRE1 (second series), hits give low values 0.991 | S. cerevisiae deletion strains, locus YHR079C, strain IRE1, hits give low values 0.934 | S. cerevisiae deletion strains, locus YHR094C, strain hxt1, hits give low values 0.994 | S. cerevisiae deletion strains, locus YIL066C, strain RNR3, hits give low values 0.925 | S. cerevisiae deletion strains, locus YIL125W, strain kgd1, hits give low values 1.01 | S. cerevisiae deletion strains, locus YIR030C, strain dcg1, hits give low values 0.96 | S. cerevisiae deletion strains, locus YJL095W, strain BCK1, hits give low values 0.849 and 0.971 | S. cerevisiae deletion strains, locus YJL134W, strain LCB3, hits give low values 0.972 | S. cerevisiae deletion strains, locus YJL168C, strain set2, hits give low values 0.989 | [7] 0.891 | S. cerevisiae deletion strains, locus YJR066W, strain TOR1, hits give low values 0.888 | S. cerevisiae deletion strains, locus YKL009W, strain mrt4, hits give low values 0.97 | S. cerevisiae deletion strains, locus YKL068W, hits give low values 0.996 | S. cerevisiae deletion strains, locus YKL085W, strain MDH1 (second series), hits give low values 1.03 | S. cerevisiae deletion strains, locus YKL085W, strain MDH1, hits give low values 1.03 | [8] 0.94 | [9] 0.914 | S. cerevisiae deletion strains, locus YLR102C, strain apc9, hits give low values 0.995 | S. cerevisiae deletion strains, locus YLR113W, strain HOG1, hits give low values 1.09 | [10] 0.827 | S. cerevisiae deletion strains, locus YLR330W, strain CHS5, hits give low values 0.944 | S. cerevisiae deletion strains, locus YLR342W, strain FKS1 (second series), hits give low values 0.871 | S. cerevisiae deletion strains, locus YLR371W, strain rom2, hits give low values 0.984 | S. cerevisiae deletion strains, locus YML016C, strain PPZ1, hits give low values 0.934 | S. cerevisiae deletion strains, locus YML032C, strain rad52, hits give low values 0.937 | S. cerevisiae deletion strains, locus YML124C, strain tub3, hits give low values 0.979 | S. cerevisiae deletion strains, locus YMR078C, strain ctf18, hits give low values 0.99 | S. cerevisiae deletion strains, locus YMR307W, strain GAS1, hits give low values 0.928 | S. cerevisiae deletion strains, locus YNL183C, strain NPR1, hits give low values 0.973 | S. cerevisiae deletion strains, locus YNL250W, strain rad50, hits give low values 1.01 | S. cerevisiae deletion strains, locus YNL271C, strain bni1, hits give low values 0.982 | S. cerevisiae deletion strains, locus YNL298W, strain CLA4, hits give low values 0.99 | S. cerevisiae deletion strains, locus YNL307C, strain MCK1, hits give low values 0.991 | S. cerevisiae deletion strains, locus YNR052C, strain pop2, hits give low values 0.953 | S. cerevisiae deletion strains, locus YOL006C, strain TOP1, hits give low values 1.23 | S. cerevisiae deletion strains, locus YOL012C, strain htz1 0.486 | S. cerevisiae deletion strains, locus YOL147C, strain pex11, hits give low values 0.983 | S. cerevisiae deletion strains, locus YOR061W, strain CKA2, hits give low values 0.913 | S. cerevisiae deletion strains, locus YOR069W, strain VPS5, hits give low values 0.947 | S. cerevisiae deletion strains, locus YOR144C, strain elg1, hits give low values 0.976 | S. cerevisiae deletion strains, locus YOR231W, strain MKK1, hits give low values 0.92 | S. cerevisiae deletion strains, locus YOR316C, strain cot1, hits give low values 0.979 | S. cerevisiae deletion strains, locus YPL256C, strain CLN2, hits give low values 1.07 | S. cerevisiae deletion strains, locus YPR119W, strain clb2, hits give low values 0.992 | S. cerevisiae deletion strains, locus YPR141C, strain kar3, hits give low values 0.992 | S. cerevisiae deletion strains, locus YPR163C, strain tif3, hits give low values 0.99

From PubChem BioAssay AID1159580 (chemical genetic matrix, 2015)
